Source: PubChem BioAssay (National Center for Advancing Translational Sciences (NCATS))
Pf growth 48h: P. falciparum growth inhibition at 48 hours (one generation); P. falciparum luciferase growth in erythrocytes, 48 h; Potency, µM (series often up to 28.7 µM), for the others: at the top dose activity change, negative = inhibition, hits mostly inhibitors; 310,000 tested, 5.9% active; further: potency means the concentration at half of the fitted maximal effect; on the % scale 0 is the no-effect control and ±100 the full control effect
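Compounds are pin-transferred into medium, infected erythrocytes (2% hematocrit, 0.1% parasitemia final) are added, and plates sit one parasite generation at 37 C in 5% CO2. Detection reagent is then added and luminescence measured.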
Cycloheximide cs: counter-screen hit for Shiga toxin inhibitors, cycloheximide. AID 2314. 300,000 tested, 12% active. cell reporter, cycloheximide protein synthesis inhibition counterscreen. max response, %; in the data active means max response mostly above about 13%, no sharp cut-off; inactive means mostly below about 14%; further: read at 38.3 µM for the half of the compounds with a filed dose; 0% is about no effect
FBPA Giardia inh: Giardia lamblia aldolase inhibition | A8B2U2 | purified Giardia FBPA | Potency, µM (top dose mostly 59.6 µM), without a hit: at the highest dose activity, negative = inhibition, hits mostly inhibitors | 290,000 tested, 0.71% active; further: potency means the concentration at half of the fitted maximal effect; on the % scale 0 is the no-effect control and ±100 the full control effect; nearly all actives have a fitted effect of over 55% in size
Target sequence (A8B2U2 whole entry, looked up): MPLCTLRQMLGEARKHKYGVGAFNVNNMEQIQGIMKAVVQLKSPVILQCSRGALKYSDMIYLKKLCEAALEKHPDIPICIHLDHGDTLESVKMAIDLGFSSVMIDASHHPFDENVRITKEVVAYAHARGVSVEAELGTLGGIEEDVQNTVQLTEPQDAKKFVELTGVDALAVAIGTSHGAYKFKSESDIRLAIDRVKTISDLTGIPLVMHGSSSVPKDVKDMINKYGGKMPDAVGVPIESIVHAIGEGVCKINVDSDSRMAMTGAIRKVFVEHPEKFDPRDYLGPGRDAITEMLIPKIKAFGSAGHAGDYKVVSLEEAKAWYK
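Giardia FBPA (40 nM reagent) was preincubated 10 min at RT with compound (up to 57.5 uM final), then substrate plus GAPDH/TPI/NAD/arsenate coupling system with diaphorase/resazurin was added; resorufin fluorescence (525/598 nm) was read after 20 min.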
NS1 function inh: blocks influenza NS1 protein function; 270,000 tested, 0.4% active; Potency, µM (titrated, usually from 46.1 µM), without a hit: top-dose activity, positive = more growth; calls by dose curve; further: potency means the concentration at half of the fitted maximal effect; actives are rising curves; nearly all actives have a fitted effect of over 50% in size
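A cell-based growth assay was used: compounds that relieve NS1-induced slow growth of budding yeast raise OD600. Assay medium was yeast nitrogen base with ammonium sulphate and -URA supplement, pH 6.0, with 2% galactose.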
Shiga inhibitor: blocks Shiga toxin action in Vero cells; Vero cells, Shiga toxin protein synthesis inhibition reporter; inhibition, % at 38.7 µM; 290,000 tested, 9.2% active; AID 2315; in the data active means inhibition mostly above about 28%, no sharp cut-off; inactive means mostly below about 43%; further: 0% is about no effect
Pf growth 96h: inhibits malaria parasite growth, 96 h. P. falciparum luciferase reporter growth, 96 h. Potency, µM (top dose mostly 28.7 µM), inactives show top-dose activity change, negative = inhibition, most hits filed as inhibitors. 320,000 tested, 6.9% active; further: potency means the concentration at half of the fitted maximal effect; on the % scale 0 is the no-effect control and ±100 the full control effect
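Cell-based qHTS: luciferase-tagged P. falciparum in erythrocytes (2% hematocrit, 0.05% parasitemia final) incubated with compounds for 96 hours, 37 C, 5% CO2; luciferase detection reagent then added and luminescence measured.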
Numbers without * were called inactive; i = inactive; ? = inconclusive; nt = no result shown; + = active, no number; [ ] = remark or other dose. Only some compounds are listed: those with a hit (about 21% of all), similar ones and a draw of the others. Unless noted, the call rests on the fitted dose curve; in most records, active means well fitted curve in the direction sought with a large enough effect; inconclusive means small, poorly fitted or top-dose-only effect, or another doubt; inactive means no such curve, though single readings can be large; an effect the other way counts as inactive or inconclusive.

SMILES	Pf growth 48h	Cycloheximide cs	FBPA Giardia inh	NS1 function inh	Shiga inhibitor	Pf growth 96h
CS(=O)(=O)c1ccc2nc(NC(=O)CCS(=O)(=O)c3ccccc3)sc2c1	-8%	-3	7%	-15%	-8	94%
O=C1NC[C@@H](Cc2cccc3ccccc23)N(CC2(c3ccccc3)CC2)C1=O	12µM*	-6	-10%	-9%	-9	13µM*
O=C(CNC(=O)c1ccco1)Nc1ccc2c(c1)OCCO2	126%	nt	nt	nt	nt	213%
Cc1sc2nc(CN3CCCCC3)nc(N3CCN(C(=O)c4ccco4)CC3)c2c1C	7.4µM*	-5	3%	nt	20	?
Cc1c2ccccc2nc2c(F)c(NC(C)C)c(F)c(F)c12	-27%	45*	-27%	8%	55*	3%
FC(F)(F)c1ccccc1NC(=S)NN=C1CCCCCC1	?	33*	?	7%	32	?
CC(=Nc1ccccc1C(F)(F)F)c1ccncc1	0%	-3	10%	8%	-1	24%
O=C(Nc1ccc(-c2csc(Nc3ccccc3)n2)cc1)c1ccccc1	?	2	-1%	4%	16	?
Oc1ccccc1CN1CCN(C(O)(c2ccccc2)c2ccccc2)CC1	5.9µM*	-1	-7%	1%	-12	5.2µM*
O=C(Nc1ccc(NC(=O)c2cccs2)cc1)c1ccc(Br)o1	nt	14	-11%	-4%	28	31%
O=C(c1ccc(Cn2cc(Cl)cn2)cc1)N1CCN(c2ccccc2)CC1	-14%	-1	0%	-61%	25	7.4µM*
CC(NC(=O)CSc1nnc(-c2cc3cc(Cl)ccc3o2)n1C)c1ccccc1 (stereo not drawn)	?	6	-3%	-18%	19	4.7µM*
COc1ccc2c(C)cc(SCC(=O)N3CCOCC3)nc2c1	3%	-1	2%	-12%	-7	0.19µM*
Clc1nc(CN2CCCCC2)nc2sc3c(c12)CCCC3	-10%	31	1%	nt	30	?
Cc1ccc(NC(=S)N2CCCC2)cc1C	49%	25*	nt	0%	33	8%
O=C(CN1CCN(Cc2ccccc2Cl)C1=O)NCc1ccco1	6%	-2	-2%	0%	-16	3.3µM*
CC1CN(c2cc(-c3ccccc3)c3ccccc3n2)CC(C)O1 (stereo not drawn)	nt	-3	0%	-22%	37	2.6µM*
N#Cc1cccnc1Oc1ccccc1	?	6	9%	-2%	9	42%
COCC(=O)N1CCC2(CCN(Cc3ccncc3)CC2)CC1	nt	nt	1%	nt	nt	nt
O=S(=O)(c1cccc(F)c1)N1CCN(C(=S)NCc2ccccc2)CC1	3.7µM*	-2	3%	nt	-12	?
COc1cccc2c1C(=O)c1c(O)c3c(c(O)c1C2=O)C[C@@](O)(C(=O)CO)C[C@@H]3O[C@H]1C[C@H](N)[C@H](OC2CCCCO2)[C@H](C)O1 (stereo partly drawn)	3.8µM*	nt	nt	nt	nt	4.3µM*
CC1CCN(Cc2nc(Cl)c3c4c(sc3n2)CCC4)CC1	-2%	25*	2%	nt	33	3%
O=C(CCc1nc(-c2ccc(Cl)cc2)no1)NC1CCCCC1	26%	-4	3%	-8%	-6	0%
Oc1ccc(/C=N/N2CCOCC2)c(O)c1O	-4%	13	5.6µM*	nt	-5	9%
O=C(N/N=C/c1cc([N+](=O)[O-])ccc1O)c1cccc2cc[nH]c12	?	33*	9%	-30%	31*	3.7µM*
SMILES	Pf growth 48h	Cycloheximide cs	FBPA Giardia inh	NS1 function inh	Shiga inhibitor	Pf growth 96h
Cc1cccc(NC(=O)CCNC(=O)c2ccc(Br)cc2)c1C	-8%[0.00184 µM]	-2	7%	-3%	-5	15%
CCN(CC)c1ccc(NC(=O)COc2ccccc2C#N)cc1S(=O)(=O)Nc1ccccc1OC	1.7µM*	-3	-2%	5%	17	9.3µM*
Cc1[nH]c2ccccc2c1C(C[N+](=O)[O-])c1ccco1 (stereo not drawn)	3%	-4	?	nt	12	-17%
CC(OC(=O)c1cccc(-n2cnnn2)c1)C(=O)NCc1ccccc1 (stereo not drawn)	9%	nt	nt	nt	nt	14%
O=C(Nc1ccc(C(F)(F)F)cc1)c1ccc2nc[nH]c2c1	0%	23*	11%	-52%	54*	-6%
CSCCC(NS(=O)(=O)c1ccc(C)cc1)C(=O)NC1CCCCC1 (stereo not drawn)	-1%	-3	1%	nt	-7	-30%
CCN(CC)S(=O)(=O)c1ccc2[nH]cc(C(=O)NCCc3ccc(OC)c(OC)c3)c(=O)c2c1	?	-1	1%	-1%	-9	8.3µM*
Cc1ccc(C(=O)NCCCc2ccccc2)c(C)c1	95%	42*	3%	-6%	60*	183%
CCOC(=O)c1c(-c2ccc(OC)cc2)csc1NC(=O)CCN1C(=O)c2ccccc2C1=O	-3%	-2	0%	11%	-8	?
CN(C)S(=O)(=O)N1CCC(Oc2ccc(C(=O)N3CCCCCCC3)cc2)CC1	?	62*	nt	12%	117*	-19%
CC(C)N(C)S(=O)(=O)c1ccc(NC(=O)C2=COCCO2)cc1	90%	nt	nt	nt	nt	69%
Cn1nnnc1SCC(=O)N1CCCc2ccccc21	16%	-3	-2%	4%	-3	62%
C/C(=N\Nc1nc(C)cc(C)n1)c1ccc(C)o1	-47%	21*	-27%	3%	29	?
COc1c2ccoc2nc2c(OC)cccc12	nt	16	0%	-37%	44*	18%
COc1ccc(C(NC(=O)C(C)C)c2ccc3cccnc3c2O)cc1 (stereo not drawn)	?	1	17%	-76%	-1	?
O=C(Nc1ccccc1)Oc1ccccc1	31%	7	4%	2%	-2	nt
CSc1nsc(SCC(=O)N2CCc3ccccc32)n1	?	7	4%	3%	22	0%
Cc1cccc(N2CCN(C(=O)CCS(=O)(=O)c3ccc4c(c3)oc(=O)n4C)CC2)c1C	13µM*	-1	nt	-10%	16	9.3µM*
Cc1ccc(C(=O)NC2CCc3ccccc3C2=O)cc1 (stereo not drawn)	i	30*	-8%	nt	65*	462%
COC(=O)c1coc(-c2ccc(OC)cc2)c1C(=O)OC	nt	43*	4%	-75%	71	120%
C1=C(c2cccc3ccccc23)N2CCN=C2S1	?	-4	3%	-2%	46	13µM*
CC(C)(C)OC(=O)NS(=O)(=O)NCc1ccco1	nt	6	2%	nt	12	nt
